PubChem BioAssay (Tox21)
Records with an inconclusive call do not appear. The source made the active and inactive calls. Unless noted, calls follow the shape of the dose curve; as a rule, active = well fitted curve in the direction sought with a large enough effect in the repeat runs; inconclusive = weak or mixed curves; inactive = no such curve, though single readings can be large; an effect the other way counts as inactive or inconclusive.

Legend:
[1] = molecular target: Estrogen receptor beta (Homo sapiens) (UniProt Q92731); test: qHTS assay to identify small molecule agonists of the estrogen receptor beta (ER-beta) signaling pathway (AID 1259377; active = well fitted activation curve with a large enough effect in the signal ratio in the repeat runs, not every such curve was filed as active; the % refers to the signal ratio)
How it was run: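 HEK293T ER-beta-UAS-bla; 2% charcoal-stripped FBS; cells pre-incubated 6 hr, compound 16 hr, 37C/5% CO2; LiveBLAzer B/G FRET substrate 2 h RT; fluorescence intensity read.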

[2] = molecular target: Estrogen receptor beta (Homo sapiens) (UniProt Q92731); test: qHTS assay to identify small molecule antagonists of the estrogen receptor beta (ER-beta) signaling pathway (AID 1259378; active = well fitted inhibition curve with a large enough effect in the signal ratio in the repeat runs, not every such curve was filed as active; the % refers to the signal ratio; also: potency is read from the fitted curve at half-maximal effect)
How it was run: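 ER-beta-UAS-bla HEK293T cells in 2% charcoal-stripped FBS medium treated with compound plus 1nM final 17-beta-estradiol for 16 hr at 37C. Beta-lactamase reporter read by FRET substrate fluorescence after 2 hours at room temperature.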

[3] = qHTS assay to identify small molecule agonists of the androgen receptor (AR) signaling pathway in the presence of an antagonist - cell viability counter screen (AID 1259379); also: nearly all actives have a fitted effect of over 25% in size; also: potency is read from the fitted curve at half-maximal effect
How it was run: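 A CellTiter-Fluor read-out measured viability of MDA-kb2 reporter cells (MMTV promoter with AR and GR response elements). Treatment: nilutamide 3.0uM final with compounds at 15 concentrations, 16 hr, 37C, 0% CO2.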

[4] = qHTS assay to identify small molecule agonists of the estrogen receptor beta (ER-beta) signaling pathway - cell viability counter screen (AID 1259380); also: nearly all actives have a fitted effect of over 30% in size; also: potency is read from the fitted curve at half-maximal effect
How it was run: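 Cells used were ER-beta-UAS-bla HEK293T in medium with 2% charcoal-stripped FBS. They were treated for 16 hr at 37C. Viability came from CellTiter-Glo luminescence.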

[5] = qHTS assay to identify small molecule antagonists of the estrogen receptor beta (ER-beta) signaling pathway - cell viability counter screen (AID 1259382); also: nearly all actives have a fitted effect of over 55% in size; also: potency is read from the fitted curve at half-maximal effect
How it was run: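 Agonist-stimulated (1nM E2) ER-beta-UAS-bla HEK293T cells are incubated with library compounds for 16 hr at 37C. Cell viability is then assessed in the reporter-assay wells by adding CellTiter-Glo and reading luminescence after 30 min.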

[6] = molecular target: Estrogen receptor (Homo sapiens) (UniProt P03372); test: qHTS assay to identify small molecule agonists of the estrogen receptor alpha (ER-alpha) signaling pathway in the presence of an antagonist (AID 1259383; calls by dose curve; also: top concentration of the series differs between compounds; nearly all actives have a fitted effect of over 15% in size)
How it was run: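 Using VM7Luc4E2 cells seeded 24hr before treatment, antagonist ICI-182,780 (10.0nM final) was added, followed by compounds at 15 concentrations. Plates incubated 22hr; ONE-Glo luminescence quantified reporter activity.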

[7] = qHTS assay to identify small molecule agonists of the estrogen receptor alpha (ER-alpha) signaling pathway in the presence of an antagonist - cell viability counter screen (AID 1259386);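 also: cells exposed to compounds for 22 h at 37 °C before the viability read; nearly all actives have a fitted effect of over 30% in size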; also: potency is read from the fitted curve at half-maximal effect
How it was run: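 ICI-182,780 at 10.0nM final accompanies the compound titration (15 concentrations, 22hr, 37C) on VM7Luc4E2 cells. The CellTiter-Fluor fluorescence readout runs in the same wells as the luciferase assay.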

[8] = molecular target: Progesterone receptor (Homo sapiens) (UniProt P06401); test: qHTS assay to identify small molecule agonists of the progesterone receptor (PR) signaling pathway (AID 1346784; calls by dose curve; also: nearly all actives have a fitted effect of over 30% in size; also: potency is read from the fitted curve at half-maximal effect)
How it was run: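 Beta-lactamase reporter read-out: after 16 hr compound treatment at 37C and a further 2 hr at room temperature with LiveBLAzer B/G FRET substrate, fluorescence was measured in PR-UAS-bla HEK 293T cells grown in 2% charcoal-stripped serum.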

[9] = molecular target: Progesterone receptor (Homo sapiens) (UniProt P06401); test: qHTS assay to identify small molecule antagonists of the progesterone receptor (PR) signaling pathway (AID 1346795; active = well fitted inhibition curve with a large enough effect in the signal ratio in the repeat runs, not every such curve was filed as active; the % refers to the signal ratio; also: potency is read from the fitted curve at half-maximal effect)
How it was run: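 Read-out is fluorescence from the LiveBLAzer B/G FRET substrate, cleaved by a UAS-controlled beta-lactamase in PR-UAS-bla HEK293T cells after 16 hr exposure to compound plus 1 nM promegestone (final), followed by 2 hr at room temperature.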

[10] = qHTS assay to identify small molecule antagonists of the progesterone receptor (PR) signaling pathway - cell viability counter screen (AID 1346798);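 also: HEK293T PR-UAS-bla cells stimulated with the agonist R5020; series mostly up to about 92 µM; nearly all actives have a fitted effect of over 50% in size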
How it was run: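 HEK293T PR-UAS-bla, 2% charcoal-stripped FBS; 4 hr pre-plate; cpd + R5020, 16 h 37C; LiveBLAzer read first; then CellTiter-Glo 30 min RT, luminescence.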

[11] = qHTS assay to identify small molecule agonists of the progesterone receptor (PR) signaling pathway - cell viability counter screen (AID 1346799; calls by dose curve; also: nearly all actives have a fitted effect of over 45% in size)
How it was run: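 Luminescence from CellTiter-Glo, added after the beta-lactamase FRET read in the same wells, gave cytotoxicity in PR-UAS-bla HEK293T cells treated with compounds for 16 hr at 37C.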

[12] = qHTS assay to identify small molecule antagonists of the TGF-beta/Smad signaling pathway - cell viability counter screen (AID 1346824); also: nearly all actives have a fitted effect of over 50% in size
How it was run: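 SBE-bla HEK 293T cells, incubated overnight, then compound plus 0.25 ng/mL TGF-beta1 (stock added) for 5 hr at 37 C. Viability was read in the same wells by CellTiter-Glo luminescence after 30 min at room temperature.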

[13] = qHTS assay to identify small molecule agonists of the TGF-beta/Smad signaling pathway - cell viability counter screen (AID 1346829); also: top concentration of the series differs between compounds; nearly all actives have a fitted effect of over 45% in size
How it was run: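 Tox21 qHTS format: SBE-bla HEK 293T cells treated with DMSO-dissolved compounds for 5 hr; CellTiter-Glo luminescence after 30 min at room temperature.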

[14] = molecular target: Thyrotropin receptor (Homo sapiens) (UniProt P16473); test: qHTS assay to identify small molecule antagonists of the thyroid stimulating hormone receptor (TSHR) signaling pathway (AID 1259385; calls by dose curve; also: nearly all actives have a fitted effect of over 20% in size)
How it was run: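 TSHR-HEK293 cells (800/well) plated 18 h, then compounds with Ro20-1724 and TSH at 1.5 ng/mL final, 30 min at room temperature. cAMP quantified by HTRF (cAMP-d2/anti-cAMP-cryptate, 1 h); 15 concentrations in triplicate.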

[15] = qHTS assay to identify small molecule agonists of the TGF-beta/Smad signaling pathway (AID 1346859; active = well fitted activation curve with a large enough effect in the signal ratio in the repeat runs, not every such curve was filed as active; the % refers to the signal ratio; also: series mostly up to about 77 µM)
How it was run: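 SBE-bla HEK 293T, 4,000 cells/well, plated o/n; cpd in DMSO, 5 hr, 37 C/5% CO2; B/G FRET substrate 2 hr RT; ex 405, em 460/530 nm.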

[16] = qHTS assay to identify small molecule agonists or antagonists of the thyroid stimulating hormone receptor (TSHR) signaling pathway - wild type cell line counter screen (AID 1259384; calls by dose curve)
How it was run: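 Wild-type Hek293 cells, 800/well, 18 h at 37C, then compound with Ro20-1724 for 30 min RT. cAMP by HTRF (cAMP-d2/anti-cAMP cryptate), 1 h RT, fluorescence read. 15 concentrations, triplicates.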

[17] = molecular target: Thyrotropin-releasing hormone receptor (Homo sapiens) (UniProt P34981); test: qHTS assay to identify small molecule antagonists of the thyrotropin-releasing hormone receptor (TRHR) signaling pathway (AID 1346877; active = well fitted inhibition curve with a large enough effect in the repeat runs, not every such curve was filed as active; also: series mostly up to about 51 µM)
How it was run: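 Screening used HEK293 cells engineered with TRHR, with a brief 5 min room-temperature compound exposure preceding addition of TRH to 1 nM. The read-out was kinetic calcium-dye fluorescence, concentration-response from 15 doses in triplicate.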

[18] = molecular target: Thyrotropin-releasing hormone receptor (Homo sapiens) (UniProt P34981); test: qHTS assay to identify small molecule agonists of the thyrotropin-releasing hormone receptor (TRHR) signaling pathway (AID 1346891; calls by dose curve; also: series mostly up to about 58 µM)
How it was run: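 Intracellular calcium rise, read as fluorescence every second for 3 min, served as the agonist signal in dye-loaded HEK293 cells expressing TRHR; each compound ran at 15 concentrations in triplicate.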

[19] = molecular target: Androgen receptor (Homo sapiens) (UniProt P10275); test: qHTS assay to identify small molecule agonists of the androgen receptor (AR) signaling pathway in the presence of an antagonist (AID 1259381; calls by dose curve; also: nearly all actives have a fitted effect of over 15% in size)
How it was run: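 Using human MDA-kb2 cells with an MMTV promoter–luciferase construct (AR and GR response elements), agonist activity is scored under 3.0uM nilutamide (final) co-treatment; 16hr incubation, 37C, luminescence readout via ONE-Glo.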

Measured: Potency

Chain of Thyrotropin-releasing hormone receptor (Homo sapiens) (P34981 whole entry, looked up): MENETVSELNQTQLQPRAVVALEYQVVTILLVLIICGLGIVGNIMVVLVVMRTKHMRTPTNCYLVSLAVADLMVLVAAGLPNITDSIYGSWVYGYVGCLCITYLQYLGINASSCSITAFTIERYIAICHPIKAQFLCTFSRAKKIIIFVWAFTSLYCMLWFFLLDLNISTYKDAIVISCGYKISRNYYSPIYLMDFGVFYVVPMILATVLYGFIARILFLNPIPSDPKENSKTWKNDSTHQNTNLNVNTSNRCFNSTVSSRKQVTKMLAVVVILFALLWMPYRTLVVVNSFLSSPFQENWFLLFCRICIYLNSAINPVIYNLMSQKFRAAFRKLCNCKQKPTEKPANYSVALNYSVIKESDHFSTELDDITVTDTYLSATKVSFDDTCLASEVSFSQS
Chain of Estrogen receptor beta (Homo sapiens) (Q92731 whole entry, looked up): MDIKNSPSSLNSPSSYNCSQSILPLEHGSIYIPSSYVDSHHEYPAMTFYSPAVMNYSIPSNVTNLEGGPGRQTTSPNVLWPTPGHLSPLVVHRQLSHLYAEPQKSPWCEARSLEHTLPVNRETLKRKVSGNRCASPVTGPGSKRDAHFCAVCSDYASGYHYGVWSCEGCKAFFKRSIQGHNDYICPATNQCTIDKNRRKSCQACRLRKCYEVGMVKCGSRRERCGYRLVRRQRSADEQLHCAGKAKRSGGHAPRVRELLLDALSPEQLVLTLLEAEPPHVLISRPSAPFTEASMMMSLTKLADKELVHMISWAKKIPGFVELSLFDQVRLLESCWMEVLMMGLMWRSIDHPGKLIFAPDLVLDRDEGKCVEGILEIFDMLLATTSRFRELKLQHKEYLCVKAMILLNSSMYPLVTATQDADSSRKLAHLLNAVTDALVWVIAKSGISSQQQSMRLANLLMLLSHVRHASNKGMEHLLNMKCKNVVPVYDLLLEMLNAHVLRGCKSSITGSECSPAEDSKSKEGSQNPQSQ
Chain of Estrogen receptor (Homo sapiens) (P03372 whole entry, looked up): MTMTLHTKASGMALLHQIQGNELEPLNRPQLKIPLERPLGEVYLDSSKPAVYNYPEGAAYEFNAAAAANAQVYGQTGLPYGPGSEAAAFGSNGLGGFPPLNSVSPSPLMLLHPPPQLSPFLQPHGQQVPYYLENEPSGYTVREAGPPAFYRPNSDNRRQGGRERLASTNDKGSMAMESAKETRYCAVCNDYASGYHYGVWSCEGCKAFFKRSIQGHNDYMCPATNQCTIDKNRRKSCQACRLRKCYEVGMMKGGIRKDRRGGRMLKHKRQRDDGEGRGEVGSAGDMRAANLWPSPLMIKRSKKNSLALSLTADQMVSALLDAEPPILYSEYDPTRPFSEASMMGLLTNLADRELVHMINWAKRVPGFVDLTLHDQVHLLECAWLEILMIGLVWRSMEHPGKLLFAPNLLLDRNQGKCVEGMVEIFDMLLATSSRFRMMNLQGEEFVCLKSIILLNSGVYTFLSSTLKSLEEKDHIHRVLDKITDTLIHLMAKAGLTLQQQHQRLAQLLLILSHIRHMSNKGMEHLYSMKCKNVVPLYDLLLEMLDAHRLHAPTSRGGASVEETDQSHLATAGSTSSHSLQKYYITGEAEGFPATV
Chain of Progesterone receptor (Homo sapiens) (P06401 whole entry, looked up): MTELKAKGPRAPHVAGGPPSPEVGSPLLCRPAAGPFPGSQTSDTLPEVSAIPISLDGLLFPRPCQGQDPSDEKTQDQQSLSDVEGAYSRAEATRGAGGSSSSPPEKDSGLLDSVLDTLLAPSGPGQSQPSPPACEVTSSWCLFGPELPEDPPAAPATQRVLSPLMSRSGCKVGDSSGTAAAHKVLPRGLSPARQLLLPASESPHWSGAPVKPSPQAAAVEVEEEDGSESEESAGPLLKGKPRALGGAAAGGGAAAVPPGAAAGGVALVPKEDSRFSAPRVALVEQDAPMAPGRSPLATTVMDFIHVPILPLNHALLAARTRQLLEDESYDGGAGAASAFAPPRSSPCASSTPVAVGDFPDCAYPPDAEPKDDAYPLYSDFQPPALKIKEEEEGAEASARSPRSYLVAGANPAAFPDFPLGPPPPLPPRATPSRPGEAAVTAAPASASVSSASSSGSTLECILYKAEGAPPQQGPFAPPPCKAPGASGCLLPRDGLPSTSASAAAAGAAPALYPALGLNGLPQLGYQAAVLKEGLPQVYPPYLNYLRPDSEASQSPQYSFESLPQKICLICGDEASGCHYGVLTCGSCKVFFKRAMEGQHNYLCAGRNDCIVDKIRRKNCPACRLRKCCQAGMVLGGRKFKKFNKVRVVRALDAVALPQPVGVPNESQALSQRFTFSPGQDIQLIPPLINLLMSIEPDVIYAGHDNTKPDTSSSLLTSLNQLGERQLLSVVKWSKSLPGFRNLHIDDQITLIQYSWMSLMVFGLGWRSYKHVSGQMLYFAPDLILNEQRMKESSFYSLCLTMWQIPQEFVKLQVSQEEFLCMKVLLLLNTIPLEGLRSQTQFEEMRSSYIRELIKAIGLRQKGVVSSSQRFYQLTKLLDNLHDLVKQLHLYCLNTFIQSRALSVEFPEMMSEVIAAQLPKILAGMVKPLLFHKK
Chain of Thyrotropin receptor (Homo sapiens) (P16473 whole entry, looked up): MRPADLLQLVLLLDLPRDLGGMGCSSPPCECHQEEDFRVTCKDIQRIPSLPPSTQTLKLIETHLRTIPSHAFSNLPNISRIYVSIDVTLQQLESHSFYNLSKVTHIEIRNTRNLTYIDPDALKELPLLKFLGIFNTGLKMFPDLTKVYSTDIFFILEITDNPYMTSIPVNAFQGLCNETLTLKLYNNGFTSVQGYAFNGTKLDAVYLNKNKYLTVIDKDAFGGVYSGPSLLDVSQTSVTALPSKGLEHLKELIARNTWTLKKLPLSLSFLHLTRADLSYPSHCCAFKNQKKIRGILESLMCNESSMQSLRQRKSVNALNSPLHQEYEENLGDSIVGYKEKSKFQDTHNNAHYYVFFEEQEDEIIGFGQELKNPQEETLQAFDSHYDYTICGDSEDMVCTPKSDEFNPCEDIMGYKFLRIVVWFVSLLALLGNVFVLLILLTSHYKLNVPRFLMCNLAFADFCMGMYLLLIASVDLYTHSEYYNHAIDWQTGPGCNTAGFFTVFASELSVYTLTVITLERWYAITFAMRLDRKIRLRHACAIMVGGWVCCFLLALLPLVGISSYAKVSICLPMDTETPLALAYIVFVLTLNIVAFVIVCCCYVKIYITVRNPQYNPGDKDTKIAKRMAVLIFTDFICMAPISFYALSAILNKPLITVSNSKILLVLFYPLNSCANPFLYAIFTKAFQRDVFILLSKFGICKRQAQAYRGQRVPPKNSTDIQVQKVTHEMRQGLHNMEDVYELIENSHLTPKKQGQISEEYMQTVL
Chain of Androgen receptor (Homo sapiens) (P10275 whole entry, looked up): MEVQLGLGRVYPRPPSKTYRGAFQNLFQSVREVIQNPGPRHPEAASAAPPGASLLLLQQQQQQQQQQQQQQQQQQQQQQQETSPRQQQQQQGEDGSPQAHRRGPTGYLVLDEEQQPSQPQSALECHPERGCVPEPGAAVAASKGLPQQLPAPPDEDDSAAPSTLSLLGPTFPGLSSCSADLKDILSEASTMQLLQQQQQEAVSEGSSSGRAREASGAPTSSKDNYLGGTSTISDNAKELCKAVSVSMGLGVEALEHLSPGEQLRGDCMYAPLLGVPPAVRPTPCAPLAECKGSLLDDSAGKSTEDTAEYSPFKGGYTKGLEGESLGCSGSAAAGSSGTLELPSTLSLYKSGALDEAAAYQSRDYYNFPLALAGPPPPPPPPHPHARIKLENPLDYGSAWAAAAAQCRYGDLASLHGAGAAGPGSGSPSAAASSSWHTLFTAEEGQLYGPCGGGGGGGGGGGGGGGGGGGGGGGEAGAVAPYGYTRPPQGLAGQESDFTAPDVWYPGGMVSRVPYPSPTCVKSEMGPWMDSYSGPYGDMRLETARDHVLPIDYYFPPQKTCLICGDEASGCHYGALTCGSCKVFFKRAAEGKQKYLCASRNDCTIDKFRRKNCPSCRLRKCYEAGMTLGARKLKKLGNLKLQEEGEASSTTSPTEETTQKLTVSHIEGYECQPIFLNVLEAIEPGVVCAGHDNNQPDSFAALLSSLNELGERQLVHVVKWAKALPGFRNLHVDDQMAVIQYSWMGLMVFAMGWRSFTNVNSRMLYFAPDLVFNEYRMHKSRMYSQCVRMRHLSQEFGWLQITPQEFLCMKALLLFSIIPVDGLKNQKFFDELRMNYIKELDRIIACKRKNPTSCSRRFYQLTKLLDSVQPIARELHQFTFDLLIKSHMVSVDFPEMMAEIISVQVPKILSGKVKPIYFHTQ

ClC(Cl)C(Cl)Cl
not listed: [14] | [15] | [16] | [17] | [18] | [19]
inactive: all other assays above

CS(=O)(=O)c1cc(C(F)(F)F)ccc1C(=O)c1cnoc1C1CC1
not listed: [2] | [9] | [10] | [16] | [17] | [18] | [19]
inactive: all other assays above

CC(C)CC(N(C)C)C1(c2ccc(Cl)cc2)CCC1 (stereo not given)
not listed: [4] | [6] | [11] | [14] | [19]
inactive: all other assays above

N#CC(Cl)(Cl)Cl
not listed: [1] | [8] | [9] | [14] | [15] | [16] | [17] | [18]
inactive: all other assays above

CC1COC2(c3ccccc3Cl)c3cc(Cl)ccc3NC(=O)CN12 (stereo not given)
active: [2] 26.6 µM
not listed: [4] | [9] | [10] | [17] | [18]
inactive: all other assays above

CCC#N
not listed: [1] | [6] | [9] | [19]
inactive: all other assays above

C#CCN1C(=O)COc2cc(F)c(N3C(=O)C4=C(CCCC4)C3=O)cc21
not listed: [2] | [9] | [10] | [11]
inactive: all other assays above

N#CCBr
not listed: [2] | [5] | [9] | [19]
inactive: all other assays above

COc1cccc2c1cc([N+](=O)[O-])c1c(C(=O)O)cc3c(c12)OCO3
active: [2] 19.3 µM | [3] 48.6 µM | [4] 48.6 µM | [5] 54.5 µM
not listed: [7] | [9] | [11] | [15] | [19]
inactive: all other assays above

CCc1cc2c(s1)-n1c(C)nnc1CN=C2c1ccccc1Cl
not listed: [2] | [5] | [14] | [16] | [19]
inactive: all other assays above

OC(c1ccc(F)cc1)(c1cncnc1)c1ccccc1Cl (stereo not given)
active: [9] 48.6 µM
not listed: [2] | [19]
inactive: all other assays above

Cc1ncc2n1-c1ccc(Cl)cc1C(c1ccccc1F)=NC2
not listed: [2] | [5] | [9] | [10] | [11] | [17] | [19]
inactive: all other assays above

COc1cc(OC)nc(Oc2cccc(Oc3nc(OC)cc(OC)n3)c2C(=O)O)n1
not listed: [2] | [6] | [11] | [14] | [16]
inactive: all other assays above

COC(=O)C(C)Oc1ccc(Oc2ccc(Cl)cc2Cl)cc1 (stereo not given)
not listed: [1] | [6] | [9] | [11] | [15] | [17] | [18] | [19]
inactive: all other assays above

O=[N+]([O-])c1ccc2c3c(cccc13)CC2
active: [9] 24.3 µM
not listed: [4] | [8] | [19]
inactive: all other assays above

O=C(O)C(Br)CBr (stereo not given)
active: [8] 5.54 µM
not listed: [15] | [19]
inactive: all other assays above

N#Cc1ccncc1
not listed: [7] | [9] | [14] | [16] | [17] | [18] | [19]
inactive: all other assays above

CCOC(=O)/C=C(C)/C=C/C[C@@H](C)CCCC(C)C
not listed: [2] | [4] | [5] | [9] | [14] | [16] | [19]
inactive: all other assays above

Nc1cc2c3c(c1)C(c1ccccc1)=N[C@@H](NC(=O)c1cccnc1)C(=O)N3CC2
not listed: [4] | [5] | [10] | [15] | [17] | [18] | [19]
inactive: all other assays above

COc1ncc(F)c2nc(S(=O)(=O)Nc3c(F)cccc3F)nn12
not listed: [2]
inactive: all other assays above

COC(C)(C)C
not listed: [4] | [6] | [8] | [11] | [17] | [18] | [19]
inactive: all other assays above

C=C(C)CN(CC)c1c([N+](=O)[O-])cc(C(F)(F)F)cc1[N+](=O)[O-]
not listed: [14] | [15] | [16] | [19]
inactive: all other assays above

CNNC
not listed: [1] | [5] | [9] | [14] | [16] | [19]
inactive: all other assays above

N#Cc1c(Cl)cccc1Cl
not listed: [14] | [15] | [16] | [19]
inactive: all other assays above

CCCCOC(=O)c1ccccc1C(=O)O
not listed: [4] | [6] | [10] | [11] | [17] | [18]
inactive: all other assays above

CC1(C)C(=O)NC(=O)NC1=O
not listed: [2] | [9] | [10] | [11] | [19]
inactive: all other assays above

CCN(CC)C(=O)[C@@H]1C=C2c3cccc4[nH]cc(c34)C[C@H]2N(C)C1
active: [7] 56.7 µM
not listed: [4] | [9] | [10] | [11] | [14] | [16] | [19]
inactive: all other assays above

CCS(=O)(=O)C(C)(C)S(=O)(=O)CC
not listed: [4] | [15] | [19]
inactive: all other assays above

O=C(Nc1ccccc1)c1ccccc1I
active: [9] 54.5 µM
not listed: [2] | [4] | [15]
inactive: all other assays above

COc1cc2c(cc1OC)[C@@]13CCN4CC5=CCO[C@H]6CC(=O)N2[C@H]1[C@H]6[C@H]5C[C@H]43
not listed: [1] | [2] | [4] | [7] | [19]
inactive: all other assays above

CCOC(=O)CP(=O)(OCC)OCC
not listed: [1] | [2] | [4] | [7] | [19]
inactive: all other assays above

Fc1ccc(C2(Cn3cncn3)OC2c2ccccc2Cl)cc1 (stereo not given)
active: [4] 17.2 µM
not listed: [1] | [2] | [5] | [9] | [11] | [19]
inactive: all other assays above
